“And” between values parts separate entries of the source, which are not always exact repeats. Identical values can stand only once. Records with an inconclusive call do not appear. The source made the active and inactive calls. The call rests on the fitted dose curve; in most records, active means well fitted curve in the direction sought with a large enough effect; inconclusive means small, poorly fitted or top-dose-only effect, or another doubt; inactive means no such curve, though single readings can be large; an effect the other way counts as inactive or inconclusive.
Legend:
[1] = Viability qHTS for spleen associated tyrosine kinase inhibitor (SYKi) naive MV4-11 cells (AID 1963823); conditions: MV4-11 AML viability, CellTiter-Glo luminescence, 72 h; series mostly up to 45 µM; further: nearly all actives have a fitted effect of over 40% in size
Outline: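 CellTiter-Glo luminescence, 10 min room-temperature incubation, gave viability. Cells: naive MV4-11 (500/well), treated 72 hr at 37 C, 5% CO2.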

[2] = Viability qHTS for spleen associated tyrosine kinase inhibitor (SYKi) drug resistant MV4-11 cells (AID 1963824); conditions: SYKi-resistant MV4-11 viability, CellTiter-Glo, 72 h; series mostly up to 45 µM; further: nearly all actives have a fitted effect of over 35% in size
Outline: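 SYK-inhibitor-resistant MV4-11 AML cells were seeded at 500 per well onto compound and cultured 72 hours (37 °C, 5% CO2). CellTiter-Glo was then added, and after 10 min at room temperature, luminescence gave viability.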

[3] = Quantitative highthroughput screen to assess conditional lethalithy of NOMO1 cells grown in Human Plasma-Like Medium with dialyzed fetal bovine serum (HPLM+ds) (AID 1963878); conditions: NOMO1 AML cells in HPLM+ds, CellTiter-Glo viability, 48 h; series mostly up to 45.8 µM; further: nearly all actives have a fitted effect of over 35% in size
Outline: (§1)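 Each medium arm—HPLM with 10% dialyzed FBS, or RPMI1640 with 5 mM glucose and 10% untreated or dialyzed FBS—was screened against an 11-point, 3-fold compound titration for 48 h at 37 °C, with CellTiter-Glo luminescence as endpoint.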

[4] = Quantitative highthroughput screen to assess conditional lethalithy of SEM cells grown in Human Plasma-Like Medium with dialyzed fetal bovine serum (HPLM+ds) (AID 1963882); conditions: SEM B-ALL cells in HPLM+ds, CellTiter-Glo viability, 48 h; series mostly up to 45.8 µM; further: nearly all actives have a fitted effect of over 35% in size
Outline: as §1

[5] = Quantitative highthroughput screen to assess conditional lethalithy of SEM cells grown in RPMI1640 with unreated serum (RPMI+s) (AID 1963883); conditions: SEM B-ALL cells, CellTiter-Glo viability, 48 h; series mostly up to 45.8 µM; further: nearly all actives have a fitted effect of over 35% in size
Outline: as §1

[6] = Quantitative highthroughput screen to assess conditional lethalithy of SEM cells grown in RPMI1640 with dialyzed fetal bovine serum (RPMI+ds) (AID 1963884); conditions: SEM B-ALL cells, RPMI+dialyzed FBS, CellTiter-Glo viability, 48 h; series mostly up to 45.8 µM; further: nearly all actives have a fitted effect of over 35% in size
Outline: as §1

[7] = Cellular viability qHTS for adrenocortical cancer (ACC) cell line SW-13 (AID 1963989); conditions: SW-13 ACC cells viability, CellTiter-Glo, 48 h; activity (max response): hits give low values; further: nearly all actives have a fitted effect of over 65% in size
Outline: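 Here, serum-free SW-13 cultures were dosed up to 46 uM. Following 48 h, ATP-dependent luminescence (CellTiter-Glo) reported viable cells, and logistic modeling produced IC50 values.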

[8] = Cellular viability qHTS for adrenocortical cancer (ACC) cell line NCI-H295R (AID 1963990); conditions: CellTiter-Glo ATP luminescence, 48 h; series mostly up to 46.1 µM; further: nearly all actives have a fitted effect of over 60% in size
Outline: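 Viability of NCI-H295R after 48 h of treatment (final up to 46 uM) measured through cellular ATP luminescence.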

[9] = Quantitative highthroughput screen to assess conditional lethalithy of P12 Ichikawa cells grown in Human Plasma-Like Medium with dialyzed fetal bovine serum (HPLM+ds) (AID 1963879); conditions: ATP luminescence, 48 h; Potency: viability; series mostly up to 45.8 µM; further: nearly all actives have a fitted effect of over 35% in size
Outline: as §1

[10] = Quantitative highthroughput screen to assess conditional lethalithy of P12 Ichikawa cells grown in RPMI1640 with dialyzed fetal bovine serum (RPMI+ds) (AID 1963880); conditions: ATP luminescence, 48 h; Potency: P12-Ichikawa viability; series mostly up to 45.8 µM; further: nearly all actives have a fitted effect of over 35% in size
Outline: as §1

[11] = Quantitative highthroughput screen to assess conditional lethalithy of P12 Ichikawa cells grown in RPMI1640 with untreated serum (RPMI+s) (AID 1963881); conditions: ATP luminescence, 48 h; Potency: viability; series mostly up to 45.8 µM; further: nearly all actives have a fitted effect of over 35% in size
Outline: as §1

Measured: Potency
Potency means the concentration at half of the fitted maximal effect.

COc1ccc(-c2cc3c(C)nc(N)nc3n(C3CCC(OCCO)CC3)c2=O)cn1 (centres undefined)
active: [1] 105 nM | [2] 206 nM and 417 nM | [3] 105 nM | [4] 833 nM | [5] 469 nM | [6] 1870 nM | [7] 1120 nM | [8] 501 nM

NC(=O)[C@H]1CCS[C@@H]2C[C@]3(CCCN3C(=O)Cc3ccc(NC(=O)COc4ccc(Cl)cc4Cl)cc3)C(=O)N12
active: [1] 3260 nM | [2] 2.91 µM | [9] 588 nM | [10] 1480 nM | [11] 1170 nM | [6] 1860 nM | [8] 3980 nM

O=C(Nc1ccc(OC(F)(F)F)cc1)c1sccc1NCc1ccnc2ccccc12
active: [1] 5.25 µM and 5.17 µM | [2] 4.68 µM and 5.8 µM | [9] 469 nM | [10] 2350 nM | [11] 2350 nM | [4] 2960 nM | [5] 2960 nM

CCn1cc(-c2ccnc3[nH]c(-c4cccc(CN(C)C)c4)cc23)c(-c2ccc(NC(=O)N(C)C)cc2)n1
active: [1] 103 nM and 83.3 nM | [2] 282 nM and 235 nM | [9] 66.2 nM | [10] 83.3 nM | [11] 83.3 nM | [4] 74.3 nM | [5] 46.9 nM | [6] 59 nM | [7] 17800 nM | [8] 12600 nM

C[C@@H](Oc1cc(-n2cnc3ccc(CN4CCN(C)CC4)cc32)sc1C(N)=O)c1ccccc1C(F)(F)F
active: [1] 20.9 nM | [2] 0.0105 µM | [9] 29.6 nM | [10] 33.2 nM | [11] 33.2 nM | [5] 33.2 nM | [7] 50.1 nM
